High-throughput results (PubChem BioAssay)
USP10 inh: inhibitors of human USP10 deubiquitinase; Ubiquitin carboxyl-terminal hydrolase 10 (Homo sapiens), Q14694; purified USP10, Ub-rhodamine fluorescence, 60 min; inhibition, % at 20 µM; 47,000 compounds, 1.1% hits
USP7 inh: inhibitors of human USP7 deubiquitinase; Ubiquitin carboxyl-terminal hydrolase 7 (Homo sapiens), Q93009; purified USP7, Ub-rhodamine cleavage fluorescence; inhibition, % at 20 µM; 47,000 compounds, 0.3% hits
OTUD3 block: inhibitors of human OTUD3 deubiquitinase | OTU domain-containing protein 3 (Homo sapiens), Q5T2D3 | purified OTUD3, Ub-rhodamine fluorescence, 2 h | inhibition, % at 25 µM | 47,000 compounds, 0.7% hits
Target sequence (Q5T2D3 whole entry, looked up, the tested form may be a part): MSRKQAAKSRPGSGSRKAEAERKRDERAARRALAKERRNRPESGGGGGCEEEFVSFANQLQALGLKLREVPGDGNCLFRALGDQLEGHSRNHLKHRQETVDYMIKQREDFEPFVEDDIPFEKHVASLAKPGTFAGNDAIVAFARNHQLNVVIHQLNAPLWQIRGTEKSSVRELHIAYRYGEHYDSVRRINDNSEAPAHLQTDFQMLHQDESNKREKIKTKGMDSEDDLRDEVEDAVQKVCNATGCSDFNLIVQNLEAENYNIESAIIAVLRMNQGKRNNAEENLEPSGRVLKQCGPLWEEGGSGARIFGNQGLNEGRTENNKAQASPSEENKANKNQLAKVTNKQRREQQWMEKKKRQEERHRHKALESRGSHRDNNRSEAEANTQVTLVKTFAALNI
UCHL1 block: inhibitors of human UCHL1 deubiquitinase; purified UCHL1, Ub-rhodamine cleavage fluorescence; inhibition, % at 20 µM; 47,000 compounds, 0.2% hits
The depositor's hits bear a star; . = no result given. Sampled rows, rich in hits. Any-hit rate of the full collection: about 1.7%. Cut-off read from the data, not from the text of the source: active = inhibition above about 30%; inactive = the rest.

SMILES	USP10 inh	USP7 inh	OTUD3 block	UCHL1 block
O=C(CCc1ccc(S(=O)(=O)N2CCOCC2)cc1)OCC(=O)c1ccc(-c2ccccc2)cc1	38*	10	11	1
CCOc1ccccc1NC(=O)Cn1c(=O)n(CCC(=O)NCc2ccc3c(c2)OCO3)c(=O)c2sccc21	69*	29	0	7
Cc1cccc(C)c1NC(=O)Cn1c(=O)n(CCCCC(=O)NCc2ccc3c(c2)OCO3)c(=O)c2ccccc21	54*	17	18	4
COC(=O)c1ccc2c(=O)n(CCCCCC(=O)NCCc3ccc(S(N)(=O)=O)cc3)c(=O)[nH]c2c1	37*	20	21	6
O=C1c2c(O)cc(O)cc2OC(c2ccc(O)c(O)c2)C1O (centres undefined)	2	-72	62*	0
COCCNc1ccc(-c2nc(-c3ccccc3OC)no2)cc1[N+](=O)[O-]	-7	-50	-108	-34
COCC(=O)N1CCC[C@@H]2NC(=O)c3ccccc3OCCCCC[C@@H]21	1	9	7	2
O=C(COC(=O)c1ccc2c(c1)OCCO2)NCCc1ccc(F)cc1	0	-4	-4	-3
COc1ccc(NC(=O)C2C3C=CC4(O3)C2C(=O)N(CCc2ccccc2)C4C(=O)NC2CCCCC2)cc1 (centres undefined)	-2	-109	22	4
Cc1ccccc1NC(=O)C1(C)Oc2cccnc2N(C)C1=O (centres undefined)	-1	1	-6	-2
CC(C(=O)NCCc1ccccc1)n1nc(-c2ccccc2)c2cc(Cl)ccc21 (centres undefined)	3	2	34*	2
COc1ccc(NC(=O)Cn2cc(C(=O)c3ccccc3)c(=O)c3cc(Cl)ccc32)cc1OC	33*	7	-8	6
CCn1c(=O)n(CC(=O)c2ccc(Cl)cc2)c2c(C(N)=O)nc(-c3ccco3)nc21	6	40*	7	22
Cc1cccc(NC(=O)CSCC(=O)Nc2cccc3ccccc23)c1	6	-10	-5	1
O=C1NCC2(C/C=C/CCOc3ccccc31)CCN(C(=O)c1ccnc(N3CCCC3)c1)CC2	4	10	42*	0
COc1ccc(CCC(=O)Nc2nnc(C3CC(=O)N(c4ccccc4)C3)s2)cc1 (centres undefined)	34*	5	1	1
COc1ccc(-c2nc3n(n2)C(CC(=O)Nc2cccc4ccccc24)C(=O)N3)cc1 (centres undefined)	41*	7	19	1
CCOc1ccc(NC(=O)COC(=O)c2oc3ccc(OCC)cc3c2C)cc1	-2	-6	-51	-5
Cc1cc(=O)[nH]c(SCC(=O)c2cc(C)n(CCC3=CCCCC3)c2C)c1C#N	45*	5	-36	5
Cc1ccc(-c2cc(=O)n(CC(=O)Nc3ccc(C(C)C)cc3)cn2)cc1	42*	18	9	-5
CCCc1ccc(C(=O)[C@@H]2[C@@H](C(=O)c3cccs3)N3c4ccc(C)cc4C(C)=C[C@@H]3[C@@]23C(=O)Nc2ccccc23)cc1	38*	33*	-17	1
CC1=CC(=O)C(C2=C(O)C(=O)C(C)=CC2=O)=C(O)C1=O	8	-122	36*	13
Oc1cccc2c(-c3ccc(O)c4c(O)cccc34)ccc(O)c12	71*	-54	76*	78*
Cc1cc(=O)n(C)c2c(O)c3c(cc12)c(C)cc(=O)n3C	25	-105	57*	30*
COc1ccccc1-c1nnc2sc(COc3cccc(C)c3)nn12	5	-6	18	4
SMILES	USP10 inh	USP7 inh	OTUD3 block	UCHL1 block
Cn1ccc2ccn(CC(=O)Nc3cccc(Cl)c3)c(=O)c21	1	.	0	1
Cc1nnc(SCCn2c(N3CCN(C(=O)c4ccco4)CC3)nc3c2c(=O)[nH]c(=O)n3C)s1	3	9	2	3
Brc1ccc(Nc2nc(-c3ccccn3)nc3ccccc23)cc1	20	16	51*	4
C[C@H]1CCC[C@]2(C)C[C@H]3OC(=O)C(CN4CCN(Cc5ccccc5)CC4)[C@H]3C=C12 (some centres undefined)	0	-2	-8	4
Cc1cccc(O)c1-c1nc2c(-c3nc4c(C(=O)O)cccc4o3)cccc2o1	2	11	33*	7
COC(=O)c1cc(O)c2ccccc2c1O	-10	-134	-154	-66
O=C(COC(=O)C(Cc1c[nH]c2ccccc12)NC(=O)c1ccccc1Cl)Nc1ccc([N+](=O)[O-])cc1C(F)(F)F (centres undefined)	32*	12	-1	1
N=C1/C(=C/c2cn(Cc3ccccc3)c3ccccc23)C(=O)N=C2SC(C(F)(F)F)=NN12	43*	10	-20	0
COc1ccccc1NS(=O)(=O)c1cc(NC(=O)c2cnccn2)ccc1N1CCOCC1	3	0	-3	0
Cc1nn(-c2cccc(C(F)(F)F)c2)c2c1C(c1ccccc1)N1C=C(Cl)C=C(Cl)C1=N2 (centres undefined)	0	3	-3	-1
COc1ccc(NC(=O)Cn2c(=O)n(CCCC(=O)NC3CCCC3)c(=O)c3cc(Cl)ccc32)cc1	11	2	-17	-1
CCC(=O)Nc1nc2cc(NC(=O)Nc3cc(C)cc(C)c3)ccc2s1	32*	12	31*	-2
CN1C(=O)CO[C@H](c2ccc(NC(=O)c3ccccc3)cc2)[C@H]1CO	2	5	0	1
Cc1ccc(NC(=O)Cc2nnc3c(-c4nc(C5CC5)no4)cccn23)cc1	48*	58*	18	59*
COC(=O)C1=CC(OC)=C(Cl)C(=O)C12OC(=O)c1c(O)cc(C)cc1O2 (centres undefined)	2	-92	-12	33*
CC1=C[C@H]2[C@H](C(C)C)CC[C@@](C)(O)[C@H]2CC1=O	-4	-1	0	-2
O=c1c(-c2ccc(O)cc2)coc2cc(O)cc(O)c12	2	2	-10	-2
COc1ccccc1NC(=O)Nc1ccc(NC(=O)c2ccccc2O)cc1	15	9	-5	0
Cc1nc(C2CCCNC2)nc2c1CC(=O)N2CCc1ccccc1F (centres undefined)	-4	-4	-12	-3
COc1ccc(-c2noc(Nc3cc(OC)ccc3OC)n2)cc1	7	-3	-5	7
Cc1cccn2cc(CNC(=O)c3c(F)cccc3Cl)nc12	-1	0	-1	-2
O=C1NC(=N/N=C/c2ccccc2)SC1Cc1cc(C(F)(F)F)ccc1Cl (centres undefined)	47*	13	29	1
COc1ccc(CCNc2cc3n(c(=O)n2)CCc2cc(OC)c(OC)cc2-3)cc1OC	-4	0	5	1
COc1ccc(CCNC(=O)Cn2c(=O)c3sccc3n(Cc3cccc([N+](=O)[O-])c3)c2=O)cc1OC	32*	2	30	3
O=C(NC1CCCCC1)C1CN(C(=O)c2ccc(F)cc2F)CC12CCOCC2 (centres undefined)	0	0	-7	-1
O=C(Nc1cc(S(=O)(=O)Nc2ccc(Cl)cc2)ccc1O)c1cc2c(s1)CCC2	70*	60*	8	33*
